Holding throughout (experiment): DAPPL (digital affinity profiling via proximity ligation, sequencing); 10 mM Tris-HCl pH 7.5, 50 mM NaCl, 1 mM DTT, 4% glycerol, room temperature, 30 min; GST-TFs on glutathione beads, 16-mer random dsDNA library, 0.1% formaldehyde crosslink after washing; high values mean tight binding
Conditions in all cases: protein: recombinant; tags: N-terminal GST; dsDNA, one strand shown

The target in one experiment is T1, ELK4 (Homo sapiens, UniProt P28324-2 1-405).
T1 sequence: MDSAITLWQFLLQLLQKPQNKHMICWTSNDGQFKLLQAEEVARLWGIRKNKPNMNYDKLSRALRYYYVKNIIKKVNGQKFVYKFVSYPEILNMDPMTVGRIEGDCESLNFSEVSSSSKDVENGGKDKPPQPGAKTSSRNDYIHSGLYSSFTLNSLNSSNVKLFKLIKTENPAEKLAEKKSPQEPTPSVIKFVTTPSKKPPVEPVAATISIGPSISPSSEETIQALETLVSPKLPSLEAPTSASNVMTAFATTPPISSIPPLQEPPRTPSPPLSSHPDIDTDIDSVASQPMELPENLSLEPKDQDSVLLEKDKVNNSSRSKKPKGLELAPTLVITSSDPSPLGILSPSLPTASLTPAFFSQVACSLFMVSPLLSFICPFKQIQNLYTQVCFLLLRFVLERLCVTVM
Put shortly: (§1)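 Human transcription factors carrying a GST fusion were produced in yeast, bound to glutathione beads, tagged with DNA barcodes and pooled together with a tag-only sample. Each pool was held with 200 nmole of a random double-stranded 16-mer DNA library in Tris/NaCl/DTT/glycerol buffer for 30 min at room temperature, then washed, crosslinked in 0.1% formaldehyde, proximity-ligated with BsaI/T4 ligase (1 h, 37 °C), PCR-amplified and sequenced on an Illumina NextSeq500. Binding signal is the read frequency of each hexamer for a given factor divided by its frequency in the tag-only sample.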

For another experiment, the target named is CRX (Homo sapiens, UniProt O43186 1-299). Put shortly:
as §1

In another experiment the target is ETV1 (Homo sapiens, UniProt P50549 1-477). A digest of the protocol: as §1
A further experiment addresses T2, ERF (Homo sapiens, UniProt P50548 1-548).
T2 sequence: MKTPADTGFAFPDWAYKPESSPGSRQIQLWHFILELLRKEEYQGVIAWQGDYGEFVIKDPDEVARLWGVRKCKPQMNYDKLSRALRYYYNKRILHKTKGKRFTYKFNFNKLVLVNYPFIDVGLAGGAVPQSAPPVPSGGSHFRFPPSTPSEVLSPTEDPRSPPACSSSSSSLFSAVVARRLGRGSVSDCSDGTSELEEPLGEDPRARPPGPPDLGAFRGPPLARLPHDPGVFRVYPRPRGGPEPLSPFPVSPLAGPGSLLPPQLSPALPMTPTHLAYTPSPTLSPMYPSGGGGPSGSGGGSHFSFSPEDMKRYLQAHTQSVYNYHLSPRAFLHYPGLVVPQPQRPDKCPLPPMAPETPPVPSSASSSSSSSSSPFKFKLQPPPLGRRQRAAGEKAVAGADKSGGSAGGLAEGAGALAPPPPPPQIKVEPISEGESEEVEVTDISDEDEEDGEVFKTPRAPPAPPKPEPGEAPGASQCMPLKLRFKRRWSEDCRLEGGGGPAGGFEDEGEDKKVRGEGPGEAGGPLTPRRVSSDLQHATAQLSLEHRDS
A digest of the protocol: as §1

A further experiment deals with T3, ETV3 (Homo sapiens, UniProt P41162-2 1-143).
T3 sequence: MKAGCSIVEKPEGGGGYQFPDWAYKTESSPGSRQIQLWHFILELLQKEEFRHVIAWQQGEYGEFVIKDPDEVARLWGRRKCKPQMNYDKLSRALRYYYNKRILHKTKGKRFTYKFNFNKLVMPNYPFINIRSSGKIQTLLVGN
A digest of the protocol: as §1

The next experiment concerns the target T4, ETV2 (Homo sapiens, UniProt O00321 1-342).
T4 sequence: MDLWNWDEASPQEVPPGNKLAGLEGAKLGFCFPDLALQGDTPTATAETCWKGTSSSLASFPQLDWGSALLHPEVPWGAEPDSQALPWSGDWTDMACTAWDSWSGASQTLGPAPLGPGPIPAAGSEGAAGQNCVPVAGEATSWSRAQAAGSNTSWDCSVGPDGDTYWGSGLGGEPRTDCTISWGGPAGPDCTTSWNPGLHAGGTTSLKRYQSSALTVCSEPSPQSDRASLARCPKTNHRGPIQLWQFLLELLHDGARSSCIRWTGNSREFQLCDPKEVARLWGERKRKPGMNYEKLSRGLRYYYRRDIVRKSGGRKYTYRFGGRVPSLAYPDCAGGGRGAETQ
A digest of the protocol:
as §1

A further experiment addresses T5, FEV (Homo sapiens, UniProt Q99581 1-238).
T5 sequence: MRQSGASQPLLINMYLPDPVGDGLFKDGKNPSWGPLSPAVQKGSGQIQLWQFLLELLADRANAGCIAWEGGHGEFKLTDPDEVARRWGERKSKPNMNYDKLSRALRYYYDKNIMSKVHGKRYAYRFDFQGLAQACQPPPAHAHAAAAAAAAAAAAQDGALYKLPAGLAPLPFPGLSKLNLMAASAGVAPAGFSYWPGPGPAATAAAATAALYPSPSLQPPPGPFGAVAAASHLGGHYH
A digest of the protocol: as §1

Another experiment deals with T6, ERG (Homo sapiens, UniProt P11308 1-479).
T6 sequence: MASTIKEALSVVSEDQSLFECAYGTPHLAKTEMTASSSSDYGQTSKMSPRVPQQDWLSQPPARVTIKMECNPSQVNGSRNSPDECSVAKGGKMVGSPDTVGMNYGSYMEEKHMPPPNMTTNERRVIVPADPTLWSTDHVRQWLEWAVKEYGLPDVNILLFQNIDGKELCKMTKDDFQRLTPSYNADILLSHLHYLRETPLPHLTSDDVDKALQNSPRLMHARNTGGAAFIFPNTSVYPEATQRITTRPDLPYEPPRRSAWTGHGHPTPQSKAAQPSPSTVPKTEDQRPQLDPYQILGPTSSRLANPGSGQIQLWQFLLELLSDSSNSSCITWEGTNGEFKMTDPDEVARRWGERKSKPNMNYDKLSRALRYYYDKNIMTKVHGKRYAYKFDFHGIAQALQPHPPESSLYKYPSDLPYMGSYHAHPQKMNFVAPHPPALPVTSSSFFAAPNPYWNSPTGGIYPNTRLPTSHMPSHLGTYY
Put shortly:
as §1

A further experiment has as its target SPIB (Homo sapiens, UniProt Q01892 1-262). A digest of the protocol:
as §1

The next experiment concerns the target T7, ETV3L (Homo sapiens, UniProt Q6ZN32 1-361).
T7 sequence: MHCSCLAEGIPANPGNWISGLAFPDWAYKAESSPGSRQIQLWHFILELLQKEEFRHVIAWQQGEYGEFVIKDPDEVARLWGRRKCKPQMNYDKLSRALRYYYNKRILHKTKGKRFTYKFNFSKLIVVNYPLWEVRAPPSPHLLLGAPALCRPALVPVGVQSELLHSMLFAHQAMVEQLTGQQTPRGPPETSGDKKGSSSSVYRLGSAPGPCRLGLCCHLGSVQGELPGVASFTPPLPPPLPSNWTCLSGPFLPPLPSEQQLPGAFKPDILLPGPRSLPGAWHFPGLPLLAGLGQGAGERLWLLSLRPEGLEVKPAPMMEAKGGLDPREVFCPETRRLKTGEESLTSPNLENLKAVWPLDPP
Put shortly:
as §1

In another experiment the target is T8, ETS2 (Homo sapiens, UniProt P15036 1-469).
T8 sequence: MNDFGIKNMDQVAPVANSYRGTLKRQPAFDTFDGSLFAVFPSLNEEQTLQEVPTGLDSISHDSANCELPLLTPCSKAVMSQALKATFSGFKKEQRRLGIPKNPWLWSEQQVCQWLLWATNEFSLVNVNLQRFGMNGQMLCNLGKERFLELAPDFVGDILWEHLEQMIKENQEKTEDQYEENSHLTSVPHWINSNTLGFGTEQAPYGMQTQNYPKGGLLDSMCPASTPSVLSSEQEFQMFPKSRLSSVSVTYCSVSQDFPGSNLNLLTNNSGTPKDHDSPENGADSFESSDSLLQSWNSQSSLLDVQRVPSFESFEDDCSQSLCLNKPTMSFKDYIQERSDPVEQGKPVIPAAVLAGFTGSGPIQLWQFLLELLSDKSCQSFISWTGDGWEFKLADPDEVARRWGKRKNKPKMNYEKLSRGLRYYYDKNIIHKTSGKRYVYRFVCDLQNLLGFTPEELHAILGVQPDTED
Put shortly:
as §1

For the next experiment, the target named is T9, ELK1 (Homo sapiens, UniProt P19419 1-428).
T9 sequence: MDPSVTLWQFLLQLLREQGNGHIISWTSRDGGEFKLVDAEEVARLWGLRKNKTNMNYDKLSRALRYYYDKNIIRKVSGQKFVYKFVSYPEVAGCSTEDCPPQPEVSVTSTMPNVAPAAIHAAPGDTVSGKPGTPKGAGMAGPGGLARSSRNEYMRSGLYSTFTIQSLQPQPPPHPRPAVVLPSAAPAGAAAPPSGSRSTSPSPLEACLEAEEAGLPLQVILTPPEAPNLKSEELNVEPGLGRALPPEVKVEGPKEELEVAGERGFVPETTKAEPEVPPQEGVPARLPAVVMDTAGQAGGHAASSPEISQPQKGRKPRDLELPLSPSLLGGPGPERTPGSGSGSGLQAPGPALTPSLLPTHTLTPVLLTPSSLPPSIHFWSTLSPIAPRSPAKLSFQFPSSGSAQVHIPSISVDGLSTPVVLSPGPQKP
Put shortly:
as §1

Another experiment addresses ELF1 (Homo sapiens, UniProt P32519 1-619). Put shortly: as §1
A further experiment has as its target T10, EHF (Homo sapiens, UniProt Q9NZC4 1-300).
T10 sequence: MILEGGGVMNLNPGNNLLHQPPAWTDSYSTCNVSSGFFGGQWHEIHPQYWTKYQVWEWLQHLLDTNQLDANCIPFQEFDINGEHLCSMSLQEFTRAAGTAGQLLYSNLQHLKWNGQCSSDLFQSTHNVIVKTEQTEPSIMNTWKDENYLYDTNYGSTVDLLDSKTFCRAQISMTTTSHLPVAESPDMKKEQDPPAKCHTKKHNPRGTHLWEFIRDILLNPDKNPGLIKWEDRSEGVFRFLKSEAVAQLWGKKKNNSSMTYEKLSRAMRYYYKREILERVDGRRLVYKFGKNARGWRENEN
Put shortly:
as §1

The next experiment addresses T11, ELK3 (Homo sapiens, UniProt P41970 1-407).
T11 sequence: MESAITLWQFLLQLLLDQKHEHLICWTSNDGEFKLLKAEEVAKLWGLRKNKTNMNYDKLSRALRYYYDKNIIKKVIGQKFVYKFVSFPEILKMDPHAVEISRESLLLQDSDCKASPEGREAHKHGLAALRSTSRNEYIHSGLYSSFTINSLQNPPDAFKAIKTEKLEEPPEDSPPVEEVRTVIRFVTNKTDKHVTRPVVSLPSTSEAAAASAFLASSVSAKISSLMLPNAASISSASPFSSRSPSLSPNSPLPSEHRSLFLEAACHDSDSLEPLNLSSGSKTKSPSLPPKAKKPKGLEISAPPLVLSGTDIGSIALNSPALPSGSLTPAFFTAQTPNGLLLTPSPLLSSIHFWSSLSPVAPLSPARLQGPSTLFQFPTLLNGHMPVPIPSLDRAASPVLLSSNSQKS
A digest of the protocol:
as §1

Another experiment addresses T12, ETV7 (Homo sapiens, UniProt Q9Y603 1-341).
T12 sequence: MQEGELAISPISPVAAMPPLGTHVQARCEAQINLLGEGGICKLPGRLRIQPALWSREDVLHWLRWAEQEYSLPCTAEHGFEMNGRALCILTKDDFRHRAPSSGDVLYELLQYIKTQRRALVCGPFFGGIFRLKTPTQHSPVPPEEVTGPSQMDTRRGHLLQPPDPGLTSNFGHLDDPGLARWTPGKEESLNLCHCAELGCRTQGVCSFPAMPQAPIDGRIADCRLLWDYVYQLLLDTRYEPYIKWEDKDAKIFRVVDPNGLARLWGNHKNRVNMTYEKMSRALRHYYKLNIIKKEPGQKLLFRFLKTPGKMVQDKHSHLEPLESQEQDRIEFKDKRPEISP
Put shortly:
as §1

Chain of CRX (O43186 whole entry): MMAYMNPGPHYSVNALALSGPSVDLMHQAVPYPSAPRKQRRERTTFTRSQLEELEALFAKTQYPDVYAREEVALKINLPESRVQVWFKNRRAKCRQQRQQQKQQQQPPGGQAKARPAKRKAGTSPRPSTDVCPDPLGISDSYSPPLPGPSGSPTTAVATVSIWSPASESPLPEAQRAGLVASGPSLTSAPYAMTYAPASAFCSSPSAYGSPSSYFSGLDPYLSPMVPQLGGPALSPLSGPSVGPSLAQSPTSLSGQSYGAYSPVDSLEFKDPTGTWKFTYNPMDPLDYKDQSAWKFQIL
Chain of SPIB (Q01892 whole entry): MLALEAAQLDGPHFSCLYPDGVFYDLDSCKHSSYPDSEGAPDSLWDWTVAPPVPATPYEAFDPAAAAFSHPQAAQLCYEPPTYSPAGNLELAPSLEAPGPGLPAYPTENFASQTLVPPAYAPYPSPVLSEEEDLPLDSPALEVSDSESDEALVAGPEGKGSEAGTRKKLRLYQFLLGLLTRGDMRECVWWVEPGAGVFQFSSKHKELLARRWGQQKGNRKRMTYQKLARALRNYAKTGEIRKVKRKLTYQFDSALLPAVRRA
Chain of ETV1 (P50549 whole entry): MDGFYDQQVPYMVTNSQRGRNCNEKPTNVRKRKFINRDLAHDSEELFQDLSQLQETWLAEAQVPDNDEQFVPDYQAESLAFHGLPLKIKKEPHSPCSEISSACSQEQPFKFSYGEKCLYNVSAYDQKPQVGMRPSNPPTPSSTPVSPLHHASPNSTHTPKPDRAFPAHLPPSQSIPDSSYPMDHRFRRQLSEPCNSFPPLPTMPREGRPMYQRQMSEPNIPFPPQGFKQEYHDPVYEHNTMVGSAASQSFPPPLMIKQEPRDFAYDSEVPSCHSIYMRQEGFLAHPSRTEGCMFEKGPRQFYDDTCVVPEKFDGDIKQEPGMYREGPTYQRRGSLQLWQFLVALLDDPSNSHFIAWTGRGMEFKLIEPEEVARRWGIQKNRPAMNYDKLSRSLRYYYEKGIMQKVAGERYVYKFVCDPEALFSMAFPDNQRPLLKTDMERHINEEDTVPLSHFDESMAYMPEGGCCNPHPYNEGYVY
Chain of ELF1 (P32519 whole entry): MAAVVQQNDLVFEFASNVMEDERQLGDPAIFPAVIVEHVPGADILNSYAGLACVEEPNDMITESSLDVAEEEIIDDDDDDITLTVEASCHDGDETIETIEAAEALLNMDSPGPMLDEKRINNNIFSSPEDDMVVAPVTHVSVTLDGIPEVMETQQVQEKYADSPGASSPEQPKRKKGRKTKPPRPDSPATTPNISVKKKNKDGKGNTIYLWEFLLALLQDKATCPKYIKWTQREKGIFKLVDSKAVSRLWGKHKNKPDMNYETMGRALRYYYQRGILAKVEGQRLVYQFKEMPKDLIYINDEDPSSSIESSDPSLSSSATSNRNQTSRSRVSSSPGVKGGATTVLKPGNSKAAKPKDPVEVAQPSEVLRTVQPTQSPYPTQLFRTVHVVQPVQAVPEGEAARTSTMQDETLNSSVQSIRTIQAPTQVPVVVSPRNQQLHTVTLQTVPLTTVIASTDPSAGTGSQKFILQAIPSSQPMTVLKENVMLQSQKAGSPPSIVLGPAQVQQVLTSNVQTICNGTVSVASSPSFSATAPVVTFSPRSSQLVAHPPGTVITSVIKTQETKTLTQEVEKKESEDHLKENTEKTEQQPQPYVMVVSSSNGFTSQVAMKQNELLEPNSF

In the case of AAGCCA, the binding signal with ELK4 is 1.02 fold enrichment (6-mer frequency, TF over GST control); with CRX it was 1.12 fold enrichment (6-mer frequency, TF over GST control).

CAACGG: the binding signal with ELK4 is 1.01 fold enrichment (6-mer frequency, TF over GST control); with ETV1, 1.01 fold enrichment (6-mer frequency, TF over GST control); in the experiment with ERF, 1.08 fold enrichment (6-mer frequency, TF over GST control); in the experiment with ETV3, 1.01 fold enrichment (6-mer frequency, TF over GST control).

GCGTCA: the binding signal was 1.01 fold enrichment (6-mer frequency, TF over GST control) with ELK4 and 1.06 fold enrichment (6-mer frequency, TF over GST control) with ETV2.

For the sequence TGGGAC, the binding signal was 1 fold enrichment (6-mer frequency, TF over GST control) with FEV; 1.03 fold enrichment (6-mer frequency, TF over GST control) with ELK4; 1.14 fold enrichment (6-mer frequency, TF over GST control) with ETV2.

On to ACGCGT, for which the binding signal in the experiment with ERG is 1 fold enrichment (6-mer frequency, TF over GST control); in the experiment with SPIB, 1.04 fold enrichment (6-mer frequency, TF over GST control); with ELK4, 1.1 fold enrichment (6-mer frequency, TF over GST control); with ETV3L it was 1.02 fold enrichment (6-mer frequency, TF over GST control); in the experiment with ETS2 it was 1.01 fold enrichment (6-mer frequency, TF over GST control).

GGCAGC: the binding signal was 1.02 fold enrichment (6-mer frequency, TF over GST control) with ELK1; 1.02 fold enrichment (6-mer frequency, TF over GST control) with FEV; 1.02 fold enrichment (6-mer frequency, TF over GST control) in the experiment with ETV2.

Regarding GATTGA, the binding signal with ELK1 is 1.01 fold enrichment (6-mer frequency, TF over GST control); in the experiment with CRX, 1.11 fold enrichment (6-mer frequency, TF over GST control).

On to TCTGAG, for which the binding signal was 1.01 fold enrichment (6-mer frequency, TF over GST control) with ELF1; 1.01 fold enrichment (6-mer frequency, TF over GST control) in the experiment with EHF; 1.01 fold enrichment (6-mer frequency, TF over GST control) with ELK3; 1.08 fold enrichment (6-mer frequency, TF over GST control) with ELK4; 1.04 fold enrichment (6-mer frequency, TF over GST control) in the experiment with CRX; 1.01 fold enrichment (6-mer frequency, TF over GST control) with ETV3L. Also, the binding signal with ETV7 is 1.05 fold enrichment (6-mer frequency, TF over GST control).

Values taken from publication PMC7862700, “An all-to-all approach to the identification of sequence-specific readers for epigenetic DNA modifications on cytosine”.
